Experimental data as given in PubChem BioAssay.
Activity calls are given as the source filed them.

Experiments:
[1] = system: Plasmodium falciparum Sir2 (PF13_0152, Sir2A); assay: pfSir2 binders on small-molecule microarrays, primary screen, biochemical, small-molecule microarray, 635 nm fluorescence (AID 1098); conditions: small-molecule microarray binding, fluorescence 635 nm; higher = more signal;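 further: score merges spot fluorescence intensity with its signal-to-noise ratio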
[2] = small-molecule microarray binders of probe aDKK1, primary screen, biochemical, biotinylated probe, 635/667 nm fluorescence (AID 1099); conditions: higher = more signal;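 further: score merges 667nm spot fluorescence with signal to noise across triplicate slides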
[3] = small-molecule microarray binders of probe aCHRDL2, primary screen, biochemical, biotinylated probe, 635/667 nm fluorescence (AID 1100); conditions: higher = more signal
[4] = splicing luciferase reporter signal modulators, primary screen, spliceosome inhibition project, cell-based, HEK293, splice +/- reporter (AID 1101); conditions: luminescence, 24 h, higher = more signal, called active from +8 up or from −8 down;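 further: HEK293 cells carrying a splicing-competent luciferase reporter gene; test concentration not given here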
[5] = molecular target: Fibroblast growth factor 10 (Homo sapiens) (UniProt O15520); assay: FGF10 binders on small-molecule microarrays, primary screen, biochemical, small-molecule microarray, 635 nm fluorescence (AID 1102); conditions: FGF10 binding, fluorescence 635 nm, higher = more signal
[6] = system: glycogen synthase kinase-3 (GSK3A per assay name; protocol says GSK3B); assay: GSK3 binders on small-molecule microarrays, primary screen, biochemical, small-molecule microarray, 635 nm fluorescence, GSK3A (AID 1103); conditions: small-molecule microarray binding, fluorescence 635 nm; higher = more signal; further: the record names both GSK3A and GSK3B
[7] = molecular target: Epidermal growth factor receptor (Homo sapiens) (UniProt P00533); assay: EGFR binders on small-molecule microarrays, primary screen, biochemical, small-molecule microarray, 635 nm fluorescence (AID 1104); conditions: EGFR binding, higher = more signal;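 further: score merges 667 nm emission intensity with spot signal to noise over triplicate slides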
[8] = molecular target: Follistatin-related protein 3 (Homo sapiens) (UniProt O95633); assay: FSTL3 binders on small-molecule microarrays, primary screen, biochemical, small-molecule microarray, 635 nm fluorescence (AID 1105); conditions: FSTL3 binding, higher = more signal;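 further: score merges emission near 667 nm and signal to noise per printed spot across three slides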
[9] = molecular target: Dickkopf-related protein 1 (Homo sapiens) (UniProt O94907); assay: DKK1 binders on small-molecule microarrays, primary screen, biochemical, small-molecule microarray, 635 nm fluorescence scan (AID 1106); conditions: DKK1 binding, higher = more signal;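 further: score merges emission near 667 nm with signal to noise over three replicate slides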
[10] = system: Inhibin beta A chain (activin A); assay: INHBA (activin A) binders on microarrays, primary screen, biochemical, small-molecule microarray, 635 nm fluorescence scan (AID 1107); conditions: small-molecule microarray binding, higher = more signal;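 further: mouse activin A protein probed at 4.33 µg/mL on printed slides; score merges bound-protein fluorescence near 667 nm with spot signal-to-noise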
[11] = system: Human papillomavirus type 1a protein E7 (residues 44-93); assay: HPV1a E7 fragment binders on microarrays, primary screen, biochemical, small-molecule microarray, residues 44-93, 635 nm fluorescence (AID 1108); conditions: small-molecule microarray binding, fluorescence 635 nm; higher = more signal;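 further: E7 fragment applied at 1 µg/mL in TBST for 1 h at 4 C; score combines spot fluorescence with its signal to noise ratio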
[12] = modulators of HCV replicon luciferase signal, primary screen, HCV replication inhibitor project, Huh7 cells, luciferase reporter (AID 1109); conditions: 48 h, higher = more signal;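 further: huh7 hepatoma cells harbouring a luciferase neomycin HCV replicon reporter; luciferase luminescence as measure of HCV replicon replication; test concentration not given here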
[13] = molecular target: Left-right determination factor 2 (Homo sapiens) (UniProt O00292); assay: LEFTY2 binders on small-molecule microarrays, primary screen, biochemical, small-molecule microarray, 635 nm fluorescence scan (AID 1110); conditions: LEFTY2 binding, higher = more signal
[14] = molecular target: Calmodulin-1 (Homo sapiens) (UniProt P0DP23); assay: CALM1 binders on microarrays, EGTA buffer, profiling panel, biochemical, small-molecule microarray, Cy5-labelled CALM1 (AID 1111); conditions: Cy5-CALM1 binding fluorescence, higher = more signal;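 further: labelled calmodulin applied in Tris saline Tween buffer holding calcium plus EGTA and DTT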
[15] = molecular target: Calmodulin-1 (Homo sapiens) (UniProt P0DP23); assay: calcium-bound CALM1 binders on microarrays, profiling panel, artefact control for SMM control-protein annotation, biochemical, small-molecule microarray, Cy5-labelled CALM1, plus calcium (AID 1112); conditions: Cy5-CALM1 binding fluorescence, higher = more signal;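 further: score merges spot fluorescence with signal to noise from triplicate slides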
[16] = small-molecule microarray binders of probe aWnt5a, primary screen, biochemical, biotinylated probe, 635/667 nm fluorescence (AID 1113); conditions: higher = more signal;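 further: score merges 667 nm fluorescence intensity with signal-to-noise per printed feature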
[17] = small-molecule microarray binders of probe aShh, primary screen, biochemical, biotinylated probe, 635/667 nm fluorescence (AID 1114); conditions: higher = more signal;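 further: probe is biotin-labelled aShh protein from a stem cell growth factor screen; measures binding of labelled protein to compounds printed on the slide; score merges feature fluorescence at 667 nm with signal-to-noise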
[18] = small-molecule microarray binders of probe aNog, primary screen, biochemical, biotinylated probe, 635/667 nm fluorescence (AID 1115); conditions: higher = more signal;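 further: probe is biotinylated aNog protein used at 0.15 µg/mL for 1 h at 4 C; z-score combines 667 nm fluorescence of each spot with its signal to noise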
[19] = molecular target: Torsin-1A-interacting protein 1 (Homo sapiens) (UniProt Q5JTV8); assay: LAP1 binders from COS7 cell lysate, primary screen, small-molecule microarray, 635/667 nm fluorescence (AID 1116); conditions: COS7-hLAP1 lysate binding, 635 nm fluorescence, higher = more signal
[20] = molecular target: Alpha-bungarotoxin (Bungarus multicinctus) (UniProt P60615); assay: alpha-bungarotoxin binders on microarray, profiling panel, artefact control for SMM control protein annotation, biochemical, small-molecule microarray, Alexa647 label, 635/667 nm fluorescence (AID 1117); conditions: alpha-BTX-A647 binding fluorescence, higher = more signal
Sequence of Alpha-bungarotoxin (Bungarus multicinctus) (P60615 whole entry, looked up): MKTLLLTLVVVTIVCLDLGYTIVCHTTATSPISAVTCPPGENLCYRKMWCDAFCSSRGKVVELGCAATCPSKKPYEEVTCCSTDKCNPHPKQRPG

Sequence of Epidermal growth factor receptor (Homo sapiens) (P00533 whole entry, looked up): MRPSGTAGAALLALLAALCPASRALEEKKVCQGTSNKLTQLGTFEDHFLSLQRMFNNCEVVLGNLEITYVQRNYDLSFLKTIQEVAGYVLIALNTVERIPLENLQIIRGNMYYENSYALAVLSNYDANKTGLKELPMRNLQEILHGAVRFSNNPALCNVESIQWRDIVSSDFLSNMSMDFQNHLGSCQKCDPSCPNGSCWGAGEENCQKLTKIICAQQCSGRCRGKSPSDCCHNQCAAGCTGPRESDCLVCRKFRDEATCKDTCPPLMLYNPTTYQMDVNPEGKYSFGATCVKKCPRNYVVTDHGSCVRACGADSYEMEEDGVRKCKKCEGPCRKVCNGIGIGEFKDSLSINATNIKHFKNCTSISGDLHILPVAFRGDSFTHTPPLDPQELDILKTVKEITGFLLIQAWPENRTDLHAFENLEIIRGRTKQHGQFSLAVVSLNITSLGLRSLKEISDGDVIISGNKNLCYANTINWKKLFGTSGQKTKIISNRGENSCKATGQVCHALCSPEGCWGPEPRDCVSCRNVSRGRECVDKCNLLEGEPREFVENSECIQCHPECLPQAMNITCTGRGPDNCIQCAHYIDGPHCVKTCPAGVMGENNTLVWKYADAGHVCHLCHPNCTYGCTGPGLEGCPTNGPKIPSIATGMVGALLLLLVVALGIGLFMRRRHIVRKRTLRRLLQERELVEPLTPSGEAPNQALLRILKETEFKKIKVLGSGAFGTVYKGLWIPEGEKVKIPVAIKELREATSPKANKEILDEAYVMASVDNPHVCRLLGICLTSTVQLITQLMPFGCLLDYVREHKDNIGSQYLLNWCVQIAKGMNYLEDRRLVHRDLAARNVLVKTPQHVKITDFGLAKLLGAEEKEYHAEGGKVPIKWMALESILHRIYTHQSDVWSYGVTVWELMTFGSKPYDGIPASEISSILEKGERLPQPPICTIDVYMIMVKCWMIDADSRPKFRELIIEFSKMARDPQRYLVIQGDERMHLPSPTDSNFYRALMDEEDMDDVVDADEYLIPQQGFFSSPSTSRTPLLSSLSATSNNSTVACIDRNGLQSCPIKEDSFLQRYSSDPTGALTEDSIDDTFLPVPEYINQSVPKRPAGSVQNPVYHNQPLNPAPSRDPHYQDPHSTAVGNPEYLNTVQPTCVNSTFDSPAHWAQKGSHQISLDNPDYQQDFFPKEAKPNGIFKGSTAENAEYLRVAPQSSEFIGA
Sequence of Left-right determination factor 2 (Homo sapiens) (O00292 whole entry, looked up): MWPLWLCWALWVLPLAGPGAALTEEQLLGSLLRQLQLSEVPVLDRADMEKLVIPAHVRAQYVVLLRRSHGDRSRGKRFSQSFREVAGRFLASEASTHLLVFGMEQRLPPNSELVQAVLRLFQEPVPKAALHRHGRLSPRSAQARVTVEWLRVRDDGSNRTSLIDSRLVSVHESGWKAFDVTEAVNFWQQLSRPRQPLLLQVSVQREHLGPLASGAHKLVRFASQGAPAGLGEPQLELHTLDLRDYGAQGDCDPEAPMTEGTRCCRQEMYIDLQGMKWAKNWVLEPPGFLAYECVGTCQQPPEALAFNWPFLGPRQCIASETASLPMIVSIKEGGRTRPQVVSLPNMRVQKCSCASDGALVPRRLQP
Sequence of Torsin-1A-interacting protein 1 (Homo sapiens) (Q5JTV8 whole entry, looked up): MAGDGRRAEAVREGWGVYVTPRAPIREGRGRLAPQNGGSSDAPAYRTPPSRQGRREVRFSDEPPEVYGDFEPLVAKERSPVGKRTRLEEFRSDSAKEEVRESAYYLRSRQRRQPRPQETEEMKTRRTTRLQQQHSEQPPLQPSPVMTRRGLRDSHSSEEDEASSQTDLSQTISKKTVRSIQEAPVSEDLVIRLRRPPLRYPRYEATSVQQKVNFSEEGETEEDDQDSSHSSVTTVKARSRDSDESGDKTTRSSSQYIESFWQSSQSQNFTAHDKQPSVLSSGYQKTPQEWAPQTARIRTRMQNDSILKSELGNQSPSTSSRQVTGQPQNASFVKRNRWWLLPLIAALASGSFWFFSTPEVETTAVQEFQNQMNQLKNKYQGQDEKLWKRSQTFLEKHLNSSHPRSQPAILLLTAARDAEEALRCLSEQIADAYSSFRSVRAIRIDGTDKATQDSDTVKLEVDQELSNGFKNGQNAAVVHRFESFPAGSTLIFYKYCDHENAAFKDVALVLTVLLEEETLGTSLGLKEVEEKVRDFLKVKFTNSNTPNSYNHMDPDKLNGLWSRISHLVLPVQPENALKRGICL
Sequence of Dickkopf-related protein 1 (Homo sapiens) (O94907 whole entry, looked up): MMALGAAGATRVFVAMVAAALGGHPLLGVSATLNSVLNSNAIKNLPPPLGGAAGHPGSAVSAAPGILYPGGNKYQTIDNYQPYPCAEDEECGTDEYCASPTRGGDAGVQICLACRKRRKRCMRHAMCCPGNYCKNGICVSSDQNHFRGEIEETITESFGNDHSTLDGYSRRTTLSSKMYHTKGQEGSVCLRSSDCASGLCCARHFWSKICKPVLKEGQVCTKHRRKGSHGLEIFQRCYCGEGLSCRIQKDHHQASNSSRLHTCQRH
Sequence of Follistatin-related protein 3 (Homo sapiens) (O95633 whole entry, looked up): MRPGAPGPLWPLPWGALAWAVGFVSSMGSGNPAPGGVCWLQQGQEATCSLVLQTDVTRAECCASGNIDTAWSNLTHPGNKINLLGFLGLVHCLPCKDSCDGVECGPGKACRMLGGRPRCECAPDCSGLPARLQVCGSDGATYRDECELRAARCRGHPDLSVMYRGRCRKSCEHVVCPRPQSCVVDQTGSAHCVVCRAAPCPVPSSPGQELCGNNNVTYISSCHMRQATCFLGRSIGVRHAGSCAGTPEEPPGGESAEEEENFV
Sequence of Fibroblast growth factor 10 (Homo sapiens) (O15520 whole entry, looked up): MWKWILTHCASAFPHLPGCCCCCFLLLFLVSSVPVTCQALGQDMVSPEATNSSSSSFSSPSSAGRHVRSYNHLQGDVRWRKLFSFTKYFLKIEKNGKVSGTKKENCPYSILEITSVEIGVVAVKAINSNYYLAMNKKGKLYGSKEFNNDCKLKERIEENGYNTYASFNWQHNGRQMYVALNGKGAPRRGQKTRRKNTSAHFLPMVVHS

Row | SMILES | composite z-score [1] | composite z-score [2] | composite z-score [3] | z-score [4] | composite z-score [5] | composite z-score [6] | composite z-score [7] | composite z-score [8] | composite z-score [9] | composite z-score [10] | composite z-score [11] | z-score [12] | composite z-score [13] | composite z-score [14] | composite z-score [15] | composite z-score [16] | composite z-score [17] | composite z-score [18] | composite z-score [19] | composite z-score [20]
1 | CC(C)C[C@H](NC(=O)CCC1CC(OC(=O)NCc2cccc3ccccc23)CC2(CCCC(COC(=O)NCc3ccccc3)O2)O1)C(=O)NCC(c1ccccc1)c1ccccc1 (stereo not given in full) | 0.683 | -0.0553 | -0.304 | 0.536 (inactive) | 1.26 | 0.91 | 0.667 | 1.12 | 0.861 | -0.156 | 1.28 | -1.27 | 0.913 | 0.0799 | -0.202 | -0.0825 | 0.0611 | -0.0863 | 0.508 | -0.157
2 | COC(=O)[C@H](C)NC(=O)CCC1CC(OC(=O)NCCc2ccc(F)cc2)CC2(CCCC(COC(=O)NCCC(C)C)O2)O1 (stereo not given in full) | 0.597 | -0.185 | -0.269 | -1.56 (inactive) | 0.866 | -0.102 | 0.0797 | 0.961 | 0.0468 | 0.299 | 0.466 | 0.839 | 0.482 | 0.0458 | -0.233 | -0.119 | 0.0483 | -0.254 | 0.189 | 1.07
3 | COc1ccc(COC(=O)NN=C2C[C@@H](O)[C@@H](O)[C@@H]3[C@@H]4C(=O)N(c5ccc(F)cc5F)C(=O)[C@@H]4CC[C@H]23)cc1 | 0.299 | 0.939 | 1.22 | -0.531 (inactive) | 0.0785 | -0.258 | -1.2 | -0.496 | -1.13 | -0.009 | -0.246 | -0.107 | -0.551 | -0.252 | -0.318 | -0.169 | -0.0769 | -0.273 | -0.724 | 0.616
4 | O=C1CCCC=C1C(O)CCCCBr (stereo not given) | 1.09 | 0.763 | 0.653 | -0.793 (inactive) | 0.404 | -0.115 | 0.0038 | 1.18 | 0.945 | 1.26 | 0.619 | -4.22 | -0.0175 | 1.35 | 0.403 | -0.124 | 0.191 | -0.438 | 0.293 | 2.09
5 | CCOC(=O)[C@H](Cc1ccccc1)NC(=O)CCC1CC(OC(=O)NCc2ccc3c(c2)OCO3)CC2(CCCC(COC(=O)NCCc3ccccc3OC)O2)O1 (stereo not given in full) | 0.604 | -0.0864 | -0.465 | 0.222 (inactive) | 0.977 | 1.23 | 0.539 | 1.35 | 0.759 | 0.0493 | 1.39 | -1.11 | 0.816 | 0.627 | 0.157 | -0.0944 | -0.0471 | -0.0125 | 0.775 | 1.11
6 | C[C@@H](c1ccccc1)N1C(=O)[C@H]2[C@H]3[C@H](O)[C@H](O)CC(=NOCc4ccccc4)[C@H]3CC[C@H]2C1=O | 0.8 | -0.197 | -0.442 | -0.0874 (inactive) | 0.601 | 0.535 | 0.45 | 0.44 | 0.312 | -0.27 | 1.43 | 0.547 | 0.491 | 0.209 | -0.298 | -0.0635 | -0.0626 | -0.425 | 0.826 | 0.571
7 | C#CCCCON=C1C[C@@H](O)[C@@H](O)[C@@H]2[C@@H]3C(=O)N(c4cccc(Oc5ccccc5)c4)C(=O)[C@@H]3CC[C@H]12 | 1.06 | -0.406 | 0.155 | -0.558 (inactive) | -0.948 | -1.56 | -0.356 | -0.845 | -0.557 | -0.69 | -0.578 | 0.18 | -0.914 | -0.423 | 0.361 | -0.172 | -0.138 | -0.237 | 0.441 | -0.702
